According to PubChem BioAssay (EPA / NIEHS):
Several values for one entry are separate records, joined by “and”; a condition that tells them apart may be missing. Equal entries are not always repeated. A structure can be active in one record and inactive in another. Activity calls are given as the source filed them. The calls were made as follows: active = hit-call score of the fitted dose curve at least 0.9, where 1 is the maximum; inactive = score below 0.9.

Legend:
Conditions in all cases: mRNA level, 48 h; actives raise or lower the signal
[1] = read-out: growth arrest and DNA damage 45 (GADD45G), GADD45G (gene 10912); experiment: LTEA_HepaRG_GADD45G: Life Technologies and Expression Analysis (LTEA) Assay for growth arrest and DNA damage 45 (GADD45G) using HepaRG (AID 2283499)
Outline: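 GADD45G transcript level by qRT-PCR (housekeeping-normalized: ACTB, GAPDH, POLR2A) after 48 h chemical treatment of a single HepaRG lot in serum-free induction medium; eight-point half-log series up to 100 uM in 0.5% DMSO, duplicates, up- or down-regulation scored.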

[2] = read-out: Glutamate-cysteine ligase regulatory (GCLM), GCLM (gene 2730); experiment: LTEA_HepaRG_GCLM: Life Technologies and Expression Analysis (LTEA) Assay for Glutamate-cysteine ligase regulatory (GCLM) using HepaRG (AID 2283500)
Outline: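 In this multiplexed HepaRG gene-expression assay, GCLM mRNA change after 48 h treatment (8 concentrations, max 100 uM) was scored against DMSO by bidirectional curve fitting.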

[3] = read-out: Glutathione S-transferase M3 (GSTM3), GSTM3 (gene 2947); experiment: LTEA_HepaRG_GSTM3: Life Technologies and Expression Analysis (LTEA) Assay for Glutathione S-transferase M3 (GSTM3) using HepaRG (AID 2283501)
Outline: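 GSTM3 transcript levels came from Fluidigm TaqMan qRT-PCR normalized to three housekeeping genes, fitted in both directions against DMSO. HepaRG cultures received chemicals for 48 h in serum-free induction medium (0.5% DMSO), 8 half-log concentrations up to 100 uM, duplicate.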

[4] = read-out: Heat shock 70 kDa protein 1 (HSPA1A), gene 3303; experiment: LTEA_HepaRG_HSPA1A: Life Technologies and Expression Analysis (LTEA) Assay for Heat shock 70 kDa protein 1 (HSPA1A) using HepaRG (AID 2283502)
Outline: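 An oxidative-stress marker readout: HepaRG cells treated 48 h in duplicate with an eight-point series (highest 100 uM) had HSPA1A mRNA quantified by TaqMan qRT-PCR. Activity was fitted in both directions using 0.5% DMSO as baseline.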

[5] = read-out: Hypoxia-inducible factor 1-alpha (Homo sapiens) (UniProt Q16665); experiment: LTEA_HepaRG_HIF1A: Life Technologies and Expression Analysis (LTEA) Assay for Hypoxia-inducible factor 1 (HIF1A) Trancription factor using HepaRG (AID 2283503)
Outline: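 Gain- or loss-of-signal HIF1A mRNA changes are fitted against a DMSO baseline. HepaRG cultures receive eight concentrations, highest 100 uM, for 48 h in serum-free induction medium with 0.5% DMSO.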

[6] = read-out: 3-Hydroxy-3-Methylglutaryl-CoA Synthase 2 (HMGCS2), HMGCS2 (gene 3158); experiment: LTEA_HepaRG_HMGCS2: Life Technologies and Expression Analysis (LTEA) Assay for 3-Hydroxy-3-Methylglutaryl-CoA Synthase 2 (HMGCS2) using HepaRG (AID 2283504)
Outline: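 Readout is HMGCS2 transcript by qRT-PCR, housekeeping-normalised (ACTB/GAPDH/POLR2A) and fitted bidirectionally against 0.5% DMSO. Differentiated HepaRG cells received chemicals 48 h, duplicate wells, eight half-log concentrations topping at 100 uM.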

HGF (gene 3082) = experiment: LTEA_HepaRG_HGF: Life Technologies and Expression Analysis (LTEA) Assay for Hepatocyte Growth Facto (HGF) using HepaRG (AID 2283505)
Outline: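 HGF transcript was quantified by TaqMan qRT-PCR against three housekeeping genes after 48 h treatment of HepaRG cells. Exposure ran in duplicate over eight half-log steps topping at 100 uM in 0.5% DMSO vehicle.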

[7] = read-out: Insulin Like Growth Factor 1 (IGF1), IGF1 (gene 3479); experiment: LTEA_HepaRG_IGF1: Life Technologies and Expression Analysis (LTEA) Assay for Insulin Like Growth Factor 1 (IGF1) using HepaRG (AID 2283506)
Outline: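 Endpoint: IGF1 mRNA change by qRT-PCR, housekeeping-normalized, fitted bidirectionally relative to 0.5% DMSO vehicle. Human HepaRG cells were treated 48 h in serum-free induction medium, eight half-log concentrations topping at 100 uM.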

[8] = read-out: Intercellular Adhesion Molecule 1 (ICAM1), ICAM1 (gene 3383); experiment: LTEA_HepaRG_ICAM1: Life Technologies and Expression Analysis (LTEA) Assay for Intercellular Adhesion Molecule 1 (ICAM1) using HepaRG (AID 2283507)
Outline: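 ICAM1 transcript levels measured by qRT-PCR, normalized to three housekeeping genes (ACTB, GAPDH, POLR2A), after 48 h chemical exposure of HepaRG cells. Duplicate eight-point half-log series from 100 uM in 0.5% DMSO; gain or loss fitted against vehicle.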

[9] = read-out: Insulin-like growth factor-binding protein 1 (IGFBP1), IGFBP1 (gene 3484); experiment: LTEA_HepaRG_IGFBP1: Life Technologies and Expression Analysis (LTEA) Assay for Insulin-like growth factor-binding protein 1 (IGFBP1) using HepaRG (AID 2283508)
Outline: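 Read-out is qRT-PCR transcript level normalized to three housekeeping genes, fitted in both directions against 0.5% DMSO. Differentiated HepaRG cells received eight half-log concentrations (top 100 uM) in duplicate for 48 h in serum-free induction medium.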

[10] = read-out: Interleukin 6 (IL6), IL6 (gene 3569); experiment: LTEA_HepaRG_IL6: Life Technologies and Expression Analysis (LTEA) Assay for Interleukin 6 (IL6) using HepaRG (AID 2283509)
Outline: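 qRT-PCR read-out of IL6 transcript, normalized to three housekeeping genes, after 48 h chemical exposure of HepaRG cells; 8-point half-log series, top 100 uM, 0.5% DMSO vehicle. Bidirectional curve fitting against DMSO baseline.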

[11] = read-out: Interleukin 6 Receptor (IL6R), IL6R (gene 3570); experiment: LTEA_HepaRG_IL6R: Life Technologies and Expression Analysis (LTEA) Assay for Interleukin 6 Receptor (IL6R) using HepaRG (AID 2283510);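 as to AC50: differentiated human HepaRG liver cells in serum-free induction medium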
Outline: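 In this HepaRG screen, test chemicals act on cells for 48 h at up to 100 uM (eight half-log points, duplicate wells). IL6R expression is quantified by qRT-PCR after normalization to ACTB, GAPDH and POLR2A, with DMSO as baseline.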

[12] = read-out: Potassium channel subfamily K member 1 (KCNK1), KCNK1 (gene 3775); experiment: LTEA_HepaRG_KCNK1: Life Technologies and Expression Analysis (LTEA) Assay for Potassium channel subfamily K member 1 (KCNK1) using HepaRG (AID 2283511)
Outline: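 HepaRG, 48 h exposure, 8-pt half-log series top 100 uM, 0.5% DMSO vehicle, duplicates. Readout: KCNK1 transcript by qRT-PCR (Fluidigm array), housekeeping-normalized; bidirectional curve fit relative to DMSO baseline.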

[13] = read-out: Keratin 19 (KRT19), KRT19 (gene 3880); experiment: LTEA_HepaRG_KRT19: Life Technologies and Expression Analysis (LTEA) Assay for Keratin 19 (KRT19) using HepaRG (AID 2283512)
Outline: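 KRT19 transcript measured by TaqMan qRT-PCR, referenced to three housekeeping genes, after HepaRG cells received test chemicals for 48 h. Eight half-log concentrations, top 100 uM, 0.5% DMSO vehicle; increases and decreases both fitted.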

[14] = read-out: JUN Transcription Factor, JUN (gene 3725); experiment: LTEA_HepaRG_JUN: Life Technologies and Expression Analysis (LTEA) Assay for JUN Transcription Factor using HepaRG (AID 2283513)
Outline: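 Gene-expression endpoint: JUN mRNA (qRT-PCR, normalized to three reference genes) in HepaRG cultures treated 48 h with chemicals, duplicate wells, 100 uM maximum with half-log dilutions; bidirectional fitting relative to 0.5% DMSO.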

[15] = read-out: Lipase C (LIPC), LIPC (gene 3990); experiment: LTEA_HepaRG_LIPC: Life Technologies and Expression Analysis (LTEA) Assay for Lipase C (LIPC) using HepaRG (AID 2283514)
Outline: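 HepaRG, 48 h exposure, 8-pt half-log series from 100 uM in 0.5% DMSO, duplicates. Readout: LIPC mRNA by Fluidigm qRT-PCR, housekeeping-normalized (ACTB/GAPDH/POLR2A). Gain or loss fitted bidirectionally against DMSO baseline.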

[16] = read-out: Lipoprotein lipase (LPL), LPL (gene 4023); experiment: LTEA_HepaRG_LPL: Life Technologies and Expression Analysis (LTEA) Assay for Lipoprotein lipase (LPL) using HepaRG (AID 2283515)
Outline: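 HepaRG, 48 h exposure, 8-pt half-log dilutions from 100 uM, 0.5% DMSO vehicle, duplicates; qRT-PCR (Fluidigm array) of LPL mRNA vs housekeeping genes; bidirectional curve fit relative to DMSO baseline.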

[17] = read-out: MicroRNA 122 (MIR122), gene 406906; experiment: LTEA_HepaRG_MIR122: Life Technologies and Expression Analysis (LTEA) Assay for MicroRNA 122 (MIR122) using HepaRG (AID 2283516); also: the transcript read is the microRNA miR-122
Outline: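 Changes in transcript abundance, up or down relative to 0.5% DMSO vehicle, were scored after 48 h chemical treatment of HepaRG cells (maximum 100 uM). Quantification used TaqMan qRT-PCR normalized to housekeeping genes.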

[18] = read-out: matrix metalloproteinase-10 (MMP10), MMP10 (gene 4319); experiment: LTEA_HepaRG_MMP10: Life Technologies and Expression Analysis (LTEA) Assay for matrix metalloproteinase-10 (MMP10) using HepaRG (AID 2283517)
Outline: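 Transcript levels come from Fluidigm qRT-PCR normalized to three housekeeping genes, with curves fitted bidirectionally against 0.5% DMSO. Human HepaRG cells were dosed for 48 hours at concentrations up to 100 uM.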

MYC, MYC (gene 4609) = experiment: LTEA_HepaRG_MYC: Life Technologies and Expression Analysis (LTEA) Assay for MYC using HepaRG (AID 2283518)
Outline: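 MYC transcript changes, up or down relative to 0.5% DMSO, from TaqMan qRT-PCR normalized to three housekeeping genes. Human HepaRG cultures received chemicals for 48 h at eight half-log concentrations up to 100 uM, in duplicate.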

Measured: AC50

Hypoxia-inducible factor 1-alpha (Homo sapiens), sequence (Q16665 whole entry, looked up): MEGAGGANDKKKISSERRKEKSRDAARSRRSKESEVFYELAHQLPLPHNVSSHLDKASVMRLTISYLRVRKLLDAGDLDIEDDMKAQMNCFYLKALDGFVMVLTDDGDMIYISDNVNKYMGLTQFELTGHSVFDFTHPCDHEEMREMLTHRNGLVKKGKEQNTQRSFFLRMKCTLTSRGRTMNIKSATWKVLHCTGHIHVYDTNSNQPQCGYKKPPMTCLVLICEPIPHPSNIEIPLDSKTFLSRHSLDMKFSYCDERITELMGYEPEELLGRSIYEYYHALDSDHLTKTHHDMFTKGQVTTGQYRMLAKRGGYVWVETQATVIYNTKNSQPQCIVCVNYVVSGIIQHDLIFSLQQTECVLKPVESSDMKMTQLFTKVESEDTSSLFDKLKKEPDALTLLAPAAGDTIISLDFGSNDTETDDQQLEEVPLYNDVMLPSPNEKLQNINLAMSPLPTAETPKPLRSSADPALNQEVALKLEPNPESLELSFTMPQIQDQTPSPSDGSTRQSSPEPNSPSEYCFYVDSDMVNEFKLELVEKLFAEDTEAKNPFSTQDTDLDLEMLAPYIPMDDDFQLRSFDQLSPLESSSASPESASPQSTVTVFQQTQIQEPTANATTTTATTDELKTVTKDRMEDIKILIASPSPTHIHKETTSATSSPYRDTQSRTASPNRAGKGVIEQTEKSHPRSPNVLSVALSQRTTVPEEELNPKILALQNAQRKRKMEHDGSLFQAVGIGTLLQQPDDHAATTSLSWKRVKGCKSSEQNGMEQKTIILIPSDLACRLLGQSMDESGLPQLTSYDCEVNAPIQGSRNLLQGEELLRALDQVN

COC(=O)c1ccc(C(=O)OC)cc1
inactive: all assays above

C#C[C@]1(O)CC[C@H]2[C@@H]3CCc4cc(O)ccc4[C@H]3CC[C@@]21C
not listed: [2]
inactive: all other assays above

O=C(c1ccc(OCCN2CCCCC2)cc1)c1c(-c2ccc(O)cc2)sc2cc(O)ccc12
active: [4] 88.1 µM | [6] 3.14 µM | [7] 78.3 µM | [8] 71 µM | [9] 75.6 µM | [10] 75.9 µM | [14] 82.6 µM | [16] 80.4 µM | [18] 78.7 µM
not listed: [5]
inactive: all other assays above

CC/C(=C(\c1ccccc1)c1ccc(OCCN(C)C)cc1)c1ccccc1
active: [1] 90.5 µM | [2] 74 µM and 50 µM | [4] 74.8 µM and 76.4 µM | [5] 82 µM | [6] 66 µM | [7] 84.6 µM | [8] 85.1 µM and 99.2 µM | [9] 65.9 µM and 57 µM | [10] 71.4 µM and 92.3 µM | [11] 93.4 µM | [13] 11.2 µM | [14] 74.6 µM and 89.2 µM | [15] 93.9 µM | [16] 76.5 µM | [18] 75 µM and 50 µM | MYC, MYC (gene 4609) 85.6 µM
inactive: [1] | [3] | [5] | [6] | HGF (gene 3082) | [7] | [11] | [13] | [15] | [16] | [17] | MYC, MYC (gene 4609)
